# Where a name gives a salt, the structure may show the parent alone. ± gives the standard deviation of the averaged measurements.
# Assays:
# Assay in all cases: growth (OD600 after 10 h); higher = more growth (less inhibition)
# [1] = test system: E. coli TESEC Alr+ wild-type control; conditions: compound 0.1 mM; raw OD600 reference: median of DMSO wells 0.241, cell-free background 0.041
# Protocol: (§1)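 TESEC Mtb Alr E. coli, or the Alr+ wild-type control, in 384-well plates with Prestwick library compounds at 0.1 mM and 1% DMSO, across arabinose induction levels of 1E3 to 1E7 nM. Growth is read as OD600 after 10 h at 37 °C in triplicate biological replicates.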
# E. coli TESEC Mtb Alr [2] = conditions: compound 0.1 mM
# Protocol: as §1
# E. coli TESEC Mtb Asd = conditions: compound 0.1 mM
# Protocol: (§2)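 TESEC E. coli strains in which the native enzyme is deleted and replaced by arabinose-inducible Mtb Asd, DapB, CysH or TrpD, each grown in its selective medium. Strains were screened against the Prestwick library at 0.1 mM and 1% DMSO in 384-well format at low and high arabinose induction. Growth is read as OD600 after 10 h in triplicate.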
# E. coli TESEC Mtb DapB = conditions: compound 0.1 mM
# Protocol: as §2
# [3] = test system: E. coli TESEC Alr+ wild-type control; conditions: compound 0.1 mM; raw OD600 reference: median of DMSO wells 0.49, cell-free background 0.052
# Protocol: (§3)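 TESEC Mtb Alr E. coli (ΔaraC ΔtolC ΔentC Δalr ΔdadX, arabinose-inducible Mtb Alr) or the Alr+ wild-type control strain, grown in defined M9-fructose medium without D-alanine in 96-well plates with Prestwick library compounds at 0.1 mM and 1% DMSO. Low Alr induction is 0.1 µM arabinose and high induction is 10 mM arabinose.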
# E. coli TESEC Mtb Alr [4] = conditions: compound 0.1 mM; remark: listed apart in the source
# Protocol: as §3
# [5] = arabinose 1000 nM, raw OD600 reference: median of DMSO wells 0.294, cell-free background 0.041
# [6] = arabinose 10000 nM, raw OD600 reference: median of DMSO wells 0.264, cell-free background 0.041
# [7] = arabinose 100000 nM, raw OD600 reference: median of DMSO wells 0.201, cell-free background 0.041
# [8] = arabinose 1000000 nM, raw OD600 reference: median of DMSO wells 0.193, cell-free background 0.041
# [9] = arabinose 10000000 nM, raw OD600 reference: median of DMSO wells 0.146, cell-free background 0.041
# [10] = arabinose induction (level): High, raw OD600 reference: median of DMSO wells 0.331, cell-free background 0.041
# [11] = arabinose induction (level): Low, raw OD600 reference: median of DMSO wells 0.417, cell-free background 0.041
# [12] = arabinose induction (level): High, raw OD600 reference: median of DMSO wells […], cell-free background 0.041
# [13] = arabinose induction (level): Low, raw OD600 reference: median of DMSO wells 0.227, cell-free background 0.041
# [14] = arabinose 100 nM, raw OD600 reference: median of DMSO wells 0.413, cell-free background 0.052
# [15] = arabinose 10000000 nM, raw OD600 reference: median of DMSO wells […], cell-free background 0.052
SMILES,growth [1],growth (E. coli TESEC Mtb Alr [2]; [5]),growth (E. coli TESEC Mtb Alr [2]; [6]),growth (E. coli TESEC Mtb Alr [2]; [7]),growth (E. coli TESEC Mtb Alr [2]; [8]),growth (E. coli TESEC Mtb Alr [2]; [9]),growth (E. coli TESEC Mtb Asd; [10]),growth (E. coli TESEC Mtb Asd; [11]),growth (E. coli TESEC Mtb DapB; [12]),growth (E. coli TESEC Mtb DapB; [13]),growth [3],growth (E. coli TESEC Mtb Alr [4]; [14]),growth (E. coli TESEC Mtb Alr [4]; [15])
CC(=O)OCC(CCn1cnc2cnc(N)nc21)COC(C)=O [Famciclovir],0.23 ± 0.005,0.288 ± 0.0069,0.269 ± 0.0058,0.184 ± 0.031,0.21 ± 0.021,0.14 ± 0.0045,0.284 ± 0.048,0.386 ± 0.039,0.179 ± 0.0051,0.199 ± 0.031,0.56 ± 0.17,0.4163 ± 0.0038,0.346 ± 0.0062
O=C(CCCN1CC=C(n2c(=O)[nH]c3ccccc32)CC1)c1ccc(F)cc1 [Droperidol],0.178 ± 0.0085,0.241 ± 0.005,0.225 ± 0.0067,0.175 ± 0.014,0.105 ± 0.0018,0.152 ± 0.0037,0.205 ± 0.056,0.359 ± 0.058,0.184 ± 0.015,0.206 ± 0.029,0.404 ± 0.025,0.409 ± 0.0085,0.276 ± 0.0059
CC[C@H]1OC(=O)[C@H](C)[C@@H](O[C@H]2C[C@@](C)(OC)[C@@H](O)[C@H](C)O2)[C@H](C)[C@@H](O[C@@H]2O[C@H](C)C[C@H](N(C)C)[C@H]2O)[C@](C)(OC)C[C@@H](C)C(=O)[C@H](C)[C@@H](O)[C@]1(C)O [Clarithromycin],0.0414 ± 0.00036,0.0421 ± 0.00026,0.04 ± 0.00071,0.0426 ± 0.00059,0.041 ± 0.0018,0.0437 ± 0.0036,0.0608 ± 0.013,0.0537 ± 0.0096,0.061 ± 0.0028,0.0632 ± 0.0078,,0.0576 ± 0.0015,0.0524 ± 0.00061
CCCCOC(=O)c1ccc(N)cc1 [Butamben],0.194 ± 0.0098,0.23 ± 0.018,0.277 ± 0.0069,0.186 ± 0.011,0.233 ± 0.0061,0.16 ± 0.0031,0.566 ± 0.058,0.304 ± 0.11,0.23 ± 0.086,0.218 ± 0.07,0.452 ± 0.0073,0.36 ± 0.026,0.344 ± 0.018
C#CCN(C)CCCOc1ccc(Cl)cc1Cl [Clorgyline hydrochloride],0.14 ± 0.0066,0.168 ± 0.0046,0.175 ± 0.0062,0.174 ± 0.0076,0.0744 ± 0.0031,0.133 ± 0.011,0.25 ± 0.093,0.21 ± 0.04,0.158 ± 0.013,0.208 ± 0.016,0.458 ± 0.027,0.392 ± 0.0072,0.222 ± 0.016
CN1CCN2c3ccccc3Cc3ccccc3C2C1 (stereo not drawn) [Mianserine hydrochloride],0.179 ± 0.0089,0.198 ± 0.013,0.283 ± 0.017,0.211 ± 0.014,0.142 ± 0.011,0.17 ± 0.0078,0.222 ± 0.042,0.303 ± 0.04,0.189 ± 0.0025,0.243 ± 0.03,0.4446 ± 0.0027,0.424 ± 0.0035,0.318 ± 0.015
O=C(O)CCC(=O)Nc1ccc(S(=O)(=O)Nc2nccs2)cc1 [Succinylsulfathiazole],0.257 ± 0.0064,0.328 ± 0.017,0.264 ± 0.0094,0.21 ± 0.018,0.18 ± 0.0018,0.157 ± 0.0071,0.447 ± 0.027,0.432 ± 0.04,0.196 ± 0.024,0.258 ± 0.028,,0.4084 ± 0.0019,0.317 ± 0.014
C=CCOC(Cn1ccnc1)c1ccc(Cl)cc1Cl (stereo not drawn) [Enilconazole],0.0491 ± 0.0028,0.0495 ± 0.0068,0.0424 ± 0.00087,0.0459 ± 0.0018,0.043 ± 0.0011,0.0488 ± 0.0025,0.0691 ± 0.01,0.0619 ± 0.0052,0.0767 ± 0.0029,0.0764 ± 0.0069,0.11 ± 0.01,0.193 ± 0.0082,0.0627 ± 0.0022
"CC(C)NCC(O)c1ccc(O)c(O)c1 (single isomer, unassigned; (+)) [(+)-Isoproterenol (+)-bitartrate salt]",0.211 ± 0.0042,0.274 ± 0.02,0.2493 ± 0.0013,0.18 ± 0.015,0.149 ± 0.0077,0.137 ± 0.0022,0.328 ± 0.028,0.468 ± 0.034,0.2017 ± 0.0019,0.199 ± 0.0075,0.497 ± 0.044,0.412 ± 0.013,0.326 ± 0.021
CN[C@@H]1[C@H](O)[C@H](NC)[C@H]2O[C@@]3(O)C(=O)C[C@@H](C)O[C@H]3O[C@@H]2[C@H]1O [Spectinomycin dihydrochloride],0.0517 ± 0.00091,0.0841 ± 0.0062,0.0632 ± 0.0013,0.075 ± 0.0085,0.0512 ± 0.00079,0.05437 ± 0.00031,0.0788 ± 0.0045,0.0788 ± 0.0017,0.0987 ± 0.0037,0.104 ± 0.013,0.228 ± 0.023,0.308 ± 0.021,0.0979 ± 0.014
CC[C@H](C)C(=O)O[C@H]1C[C@@H](C)C=C2C=C[C@H](C)[C@H](CC[C@@H]3C[C@@H](O)CC(=O)O3)[C@H]21 [Lovastatin],0.256 ± 0.0052,0.307 ± 0.01,0.0518 ± 0.002,0.21 ± 0.017,0.0567 ± 0.013,0.139 ± 0.0042,0.276 ± 0.026,0.35 ± 0.065,0.163 ± 0.018,0.192 ± 0.023,0.473 ± 0.043,0.43 ± 0.018,0.148 ± 0.042
CC1(C)S[C@@H]2[C@H](NC(=O)[C@H](C(=O)O)c3ccsc3)C(=O)N2[C@H]1C(=O)O [Ticarcillin sodium],0.256 ± 0.0056,0.296 ± 0.0051,0.28 ± 0.0035,0.2 ± 0.031,0.226 ± 0.0051,0.142 ± 0.0031,0.331 ± 0.056,0.305 ± 0.0068,0.178 ± 0.0019,0.196 ± 0.019,,0.419 ± 0.0051,0.354 ± 0.0093
Cc1cc(C(C)(C)C)cc(C)c1CC1=NCCN1 [Xylometazoline hydrochloride],0.226 ± 0.0033,0.285 ± 0.0055,0.261 ± 0.01,0.221 ± 0.011,0.164 ± 0.0057,0.161 ± 0.0028,0.272 ± 0.041,0.393 ± 0.066,0.173 ± 0.011,0.252 ± 0.059,,0.413 ± 0.015,0.331 ± 0.011
Nc1nc2c(ncn2COC(CO)CO)c(=O)[nH]1 [Ganciclovir],0.236 ± 0.0046,0.283 ± 0.0092,0.2718 ± 0.0013,0.202 ± 0.023,0.183 ± 0.003,0.136 ± 0.0066,0.314 ± 0.011,0.411 ± 0.019,0.21 ± 0.023,0.245 ± 0.013,0.473 ± 0.057,0.417 ± 0.016,0.365 ± 0.0063
CN(C)CCc1c[nH]c2ccc(Cn3cncn3)cc12 [Rizatriptan benzoate],0.24 ± 0.0036,0.2899 ± 0.0026,0.258 ± 0.00081,0.198 ± 0.0062,0.213 ± 0.022,0.141 ± 0.006,0.337 ± 0.057,0.417 ± 0.051,0.193 ± 0.0065,0.211 ± 0.015,,0.408 ± 0.012,0.34 ± 0.0085
O=C(O)CCc1nc(-c2ccccc2)c(-c2ccccc2)o1 [Oxaprozin],0.143 ± 0.0053,0.169 ± 0.0038,0.206 ± 0.0029,0.102 ± 0.0063,0.0905 ± 0.0025,0.0775 ± 0.0013,0.223 ± 0.022,0.165 ± 0.0041,0.139 ± 0.0021,0.152 ± 0.0088,0.381 ± 0.039,0.3746 ± 0.0018,0.128 ± 0.0076

# From the supplement of paper PMC9262897, “Low-cost anti-mycobacterial drug discovery using engineered E. coli” (Nature Communications, 2022)
